# Assay outcomes as filed in PubChem BioAssay.
# ST2 IL33 inh: IL1RL1 inhibition. AlphaLISA ST2-Fc/biotin-IL-33 interaction, 1 h. inhibition, % for hits at 17 µM. 78,000 tested, 2.3% active. AID 1259354; in the data active = inhibition above about 30%
# Target sequence (Q01638 whole entry, looked up): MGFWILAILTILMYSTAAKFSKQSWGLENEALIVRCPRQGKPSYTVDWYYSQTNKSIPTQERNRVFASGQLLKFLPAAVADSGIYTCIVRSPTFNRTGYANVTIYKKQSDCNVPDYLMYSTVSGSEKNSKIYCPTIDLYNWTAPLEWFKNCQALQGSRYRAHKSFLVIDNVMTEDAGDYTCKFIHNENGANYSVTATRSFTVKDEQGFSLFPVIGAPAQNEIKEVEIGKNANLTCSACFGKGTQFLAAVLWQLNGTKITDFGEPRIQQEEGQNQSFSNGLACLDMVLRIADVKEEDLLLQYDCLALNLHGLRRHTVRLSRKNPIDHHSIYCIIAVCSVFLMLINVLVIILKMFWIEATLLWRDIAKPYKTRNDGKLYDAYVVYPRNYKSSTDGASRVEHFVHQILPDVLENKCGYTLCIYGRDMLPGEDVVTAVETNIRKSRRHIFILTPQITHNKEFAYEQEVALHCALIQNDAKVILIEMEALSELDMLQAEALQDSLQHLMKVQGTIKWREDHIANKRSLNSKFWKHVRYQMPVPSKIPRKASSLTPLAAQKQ
# * = called active by the depositor; i = inactive; ! = a repeat was not active. The full list was thinned out, with hits kept by preference.
SMILES,ST2 IL33 inh
CCOC(=O)CCC1=NS(=O)(=O)c2ccccc2N1,i
COc1cccc(NC(=O)CSc2nnc(Cc3ccccc3)n2C)c1,40%*
O=C(Nc1ccc2nc(-c3ccco3)c(-c3ccco3)nc2c1)N1CCOCC1,36%*
COc1ccccc1C(=O)Oc1ccc2c(c1)C(C)=CC(C)(C)N2,i
Cc1ccc(C)c(Cn2nnc(C(=O)NCCc3ccc(Cl)cc3)c2N)c1,i
FC(F)(F)c1ccc2nnc(-c3ccc(Cl)cc3Cl)n2c1,i
Cc1[nH]n(-c2cccc(Cl)c2)c(=O)c1C=Nc1ccc(Cl)c(C(=O)O)c1,i
O=C(CSc1ncnc2sc(-c3ccccc3)cc12)N1CCOCC1,i
Cc1ncoc1C(=O)N1CCC(Oc2cccc(C(=O)NCc3ccccn3)c2)CC1,i
COc1ccc(Nc2nc3c(C)cccn3c(=O)c2C=NCc2ccccc2)cc1,40%*
CC(=O)NC(CO)C(=O)c1ccc([N+](=O)[O-])cc1 (centres undefined),i
Cc1ccc(N=Cc2c(Nc3ccccc3)nc3c(C)cccn3c2=O)cc1,i
CCN(CC)c1cc(C)c2cc(NC(=O)c3cnccn3)ccc2n1,i
CN1C[C@@H](NC(=O)Nc2cccc(C#N)c2)C[C@H]1c1nc(-c2cnccn2)no1,i
Cc1cc(C)n(CCNC(=O)COc2c(C)ccc(C)c2C)c(=O)n1,i
CCC(CC)C(=O)Nc1ccc(Nc2nc(C)cc(Nc3ccc(OC)cc3)n2)cc1,39%*
COC(=O)c1ccc(CSc2nc(C)cc(C)n2)cc1,i
O=C1CCCN1CCCn1cnc(-c2ccccc2)c1-c1ncc[nH]1,i
CCN(CCN(C)C)c1ncnc2c1cnn2-c1ccc(Cl)cc1,i
CCOc1ccc(C(=O)Nc2ccccc2C(C)C)cc1[N+](=O)[O-],i
O=C(CSc1nccn1Cc1ccccc1)c1ccc(F)cc1,i
CCCOC(=O)CSC1=C(C#N)C(c2ccc(Cl)cc2)CC(=O)N1 (centres undefined),i
CCC(C)n1c(=N)c(C#N)cc2c(=O)n3ccccc3nc21 (centres undefined),39%*
O=C(Nc1ccc(N2CCCC2)cc1)c1ccc(F)cc1,57%*
COCCNC(=S)N[C@H]1C[C@H]2C(=O)NC[C@@H](CCC(=O)N3CCCCC3)N2C1,i
SMILES,ST2 IL33 inh
C=CCNCCOc1ccc(Cl)cc1Br,i
CC1CCN(C(=O)CCNC(=O)[C@@H]2C[C@@H]3C=C[C@H]2C3)CC1,i
Cc1cccc(N=c2oc3ccc(Br)cc3cc2C(N)=O)c1,i
CC1(C)CC2CC(C)(CN2c2ncnc(N)c2[N+](=O)[O-])C1 (centres undefined),i
COc1ccc(C2=Cc3cc(OC)c(OC)cc3/C(=C/c3ccc(OC)c(OC)c3)O2)cc1,i
O=[N+]([O-])c1cccc2c1NC(c1cccc(Cl)c1Cl)C1CC=CC21 (centres undefined),39%*
O=C(Nc1ccsc1)N[C@H]1C[C@H]2C(=O)NC[C@@H](CCC(=O)N3CCN(c4ccccn4)CC3)N2C1,52%*
Cc1ccc(Nc2cc(C)nc(Nc3ccc(NC(=O)c4ccccc4C)cc3)n2)cc1,i
CC1=C(C(=O)Nc2cccc(C)n2)C(c2cccc([N+](=O)[O-])c2)C2=C(CC(C)(C)CC2=O)N1 (centres undefined),i
CCOC(=O)c1c(N)n(-c2ccc(C)cc2C)c2nc3ccccc3nc12,i
O=c1/c(=C\c2ccco2)sc2nc3ccccc3n12,i
O=C1CSC(c2ccccc2Cl)N1c1ccccc1 (centres undefined),i
Cc1ccccc1N=C(NN)c1ccccn1,i
N=C1S/C(=C/c2ccc(-c3ccccc3[N+](=O)[O-])o2)C(=O)N1c1nonc1N,i
Cc1ccc2c(N)c(C(=O)c3ccc(Cl)cc3)sc2n1,i
Cc1cc(F)c(F)c(C(=O)n2cncn2)c1F,i
CC(C)(C)C1=CC(=O)c2c(ccc(C(C)(C)C)c2O)C1=O,65%*
Fc1ccc(CN2CC[C@H](c3nnc(-c4cccnc4)o3)C2)cc1F,i
O=C(Nc1ccc(N2CCCC2)cc1)c1cc(I)ccc1Cl,51%*
O=c1oc(-c2ccccc2)nc2sc3c(c12)CCCCC3,36%*
C[C@H]1[C@@H]2[C@@H](O)C([C@H](C)C(=O)N(C)CCC#N)CC[C@@]2(C)CC[C@@H]1NC(=O)c1cncnc1 (some centres undefined),i
CC1CCN(c2nc3c(c(=O)n(C)c(=O)n3C)n2Cc2ccccc2Cl)CC1,i
Cn1c(CN2C[C@H](O)C[C@H]2c2nc(-c3ccccc3)no2)nc2ccccc21,i
O=C(NCCCCCCNC(=O)NCc1ccc2c(c1)OCO2)NCc1ccc2c(c1)OCO2,i
COc1ccc(C(=O)Nc2ccc(Nc3nc(C)cc(Nc4ccccc4)n3)cc2)cc1OC,i
SMILES,ST2 IL33 inh
N#C/C(=C\Nc1ccc(S(N)(=O)=O)cc1)c1nc(-c2ccccc2)cs1,i
Cc1cc(NCCN2CCOCC2)n2c(nc3ccccc32)c1C#N,i
Cc1ccc(Cl)cc1NC(=O)c1c(Cl)cccc1Cl,i
Cc1cc(-c2cccs2)n[nH]1,i
CCOC(=O)CCNC(=O)N1CCCC1c1nc2ccc(F)cc2[nH]1 (centres undefined),i
O=C(O)c1ccc2c(c1)C1C=CCC1C(C(=O)O)N2 (centres undefined),82%*
CCCCSc1nnc(-c2ccccc2N)c(=O)[nH]1,i
Cc1c(C(C)NCCCc2ccccc2)cnn1-c1cccc(F)c1 (centres undefined),i
Oc1c(Cl)cc(Br)cc1C=Nc1ccccc1,i
O=C(CN1C(=O)C2CCCCN2C(=O)c2ccccc21)NCc1ccc2c(c1)OCO2 (centres undefined),i
CCN1CCN(C(=O)CCC2CCN(CC3=CC[C@H]4C[C@@H]3C4(C)C)CC2)CC1,i
CCCN1C(=O)C(=O)c2cc(Br)ccc21,i
COCCCNC(=O)C1CCN(c2ccc(-c3cccs3)nn2)CC1,i
CC1CC2c3cccc(C(=O)O)c3C(=O)N2Cc2ccccc21 (centres undefined),i
O=C1CC(NC2CCN(Cc3ccco3)CC2)CN1CCc1ccccc1 (centres undefined),i
COc1cc(CN2CCN(Cc3ccccc3)CC2)c([N+](=O)[O-])cc1OC,i
Cc1ccccc1-c1nc2cc(NC(=O)CC(C)C)ccc2o1,i
O=C(c1ccccc1)c1cccc(N2C(=O)c3cccnc3C2=O)c1,i
COc1ccc(Br)cc1/C=C1N=C(/C=C/c2ccccc2OC)OC\1=O,i
O=C1CC(N(CCc2ccccc2)C(=O)c2cccc(F)c2)C(=O)N1c1ccc(F)cc1 (centres undefined),i
Cc1nc(N2CCC(NCc3cccc4[nH]ccc34)CC2)nc2ccc(F)cc12,i
CCOC(=O)N1CCN(C(=O)Nc2ccc3nc(C)c(C)nc3c2)CC1,i
COc1ccc2nc(N3CCCC(C(=O)NCc4ccco4)C3)sc2c1 (centres undefined),i
CCOC(=O)CC1=C(C(=O)OCC)C(c2cccc(OC)c2)C(C#N)=C(N)O1 (centres undefined),i
CNCC(=O)NC(c1cc(C)ccn1)C1CC1 (centres undefined),i
SMILES,ST2 IL33 inh
Cc1[nH]n(-c2ccc([N+](=O)[O-])cc2)c(=O)c1C=NCC(O)c1ccccc1 (centres undefined),i
CN(C)C(=O)c1cnn(-c2ccccc2)c1NC(=O)c1ccc(Br)cc1,i
Oc1ccccc1CN1C[C@H](O)C[C@H]1c1nc(-c2ccc3c(c2)OCO3)no1,i
O=C1OC(c2ccc([N+](=O)[O-])cc2)=N/C1=C\c1ccccc1,i
O=C(/C=C(/c1ccccc1)N1CCCCC1)c1ccc([N+](=O)[O-])cc1,38%*
Cn1c(=O)c(-c2ccccc2N)nc2cc3ccccc3cc21,32%*
